High-throughput results deposited in PubChem by Sanford-Burnham Center for Chemical Genomics.
The list is not random: actives were taken first. Their share in the collection is about 31%.
CYP2C19 inh: blockers of cytochrome P450 2C19 activity – biochemical, luminescence, ADME assay, primary screen. P33261. CYP2C19 Supersomes, luciferin-H EGE luminescence, 30 min. inhibition, % at 5 µM. 96,000 compounds, 21% hits. AID 778, 2007;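 active = CYP2C19 inhibition above a set limit at 5 µM in the primary screen, cut at about 50% in these data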
Target sequence (P33261 whole entry, looked up): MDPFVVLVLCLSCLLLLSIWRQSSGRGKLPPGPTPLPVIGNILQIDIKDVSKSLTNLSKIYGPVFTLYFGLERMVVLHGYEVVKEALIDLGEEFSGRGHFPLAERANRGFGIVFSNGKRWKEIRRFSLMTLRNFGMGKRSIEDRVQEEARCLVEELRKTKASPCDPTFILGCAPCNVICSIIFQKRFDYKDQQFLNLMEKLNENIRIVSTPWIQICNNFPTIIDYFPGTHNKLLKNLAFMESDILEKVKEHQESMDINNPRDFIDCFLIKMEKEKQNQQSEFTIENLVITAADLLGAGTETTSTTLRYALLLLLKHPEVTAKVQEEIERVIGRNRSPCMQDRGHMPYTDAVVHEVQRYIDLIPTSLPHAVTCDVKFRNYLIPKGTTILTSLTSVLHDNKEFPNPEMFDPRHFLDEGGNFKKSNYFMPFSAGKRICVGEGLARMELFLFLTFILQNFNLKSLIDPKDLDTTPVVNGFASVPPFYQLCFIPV
CYP2C9 act: human CYP2C9 activators, primary screen, biochemical, luminescence. recombinant CYP2C9, luciferin-H conversion; stronger effect = higher value; factor 1 = untreated enzyme, 0 = blocked. 96,000 compounds, 1.4% hits. Cytochrome P450 2C9 (Homo sapiens), P11712. activation factor at 5 µM;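 active = activation factor of 2 or more for CYP2C9 at a 5 µM dose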
CYP2C9 inhib: blockers of cytochrome P450 2C9 activity – biochemical, luminescence, ADME assay, primary screen. P11712. CYP2C9 Supersomes, luciferin-H conversion. inhibition, % at 5 µM. 96,000 compounds, 20% hits. AID 777, 2007;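 active = blocking of liver enzyme CYP2C9 beyond about 50% at 5 µM, limit read from the data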
CYP2C19 activ: human CYP2C19 activators, primary screen, biochemical, luminescence; Cytochrome P450 2C19 (Homo sapiens), P33261; recombinant CYP2C19, luciferin-H EGE luminescence; stronger effect = higher value; 0 = fully inhibited enzyme, 1 = untreated enzyme; activation factor at 5 µM; 96,000 tested, under 10 active; AID 1025, 2008;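 active = activation factor of at least 2 at 5 µM in the primary screen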
Large screens that a line does not name were inactive.

O=S(=O)(c1ccc(F)cc1)N1CCN(c2ccccc2)CC1	none
O=C(Nc1ccc2c(c1)oc1ccccc12)c1cccnc1	none
COc1ccccc1-n1c(SCC(N)=O)nnc1-c1ccccc1	none
Cn1c(SCc2ccccc2)nnc1-c1cnccn1	none
Cc1cc(C(=O)COC(=O)c2ccccc2O)c(C)n1Cc1cccs1	CYP2C19 inh 56.7
COc1cc(C2c3c(oc4ccc(Cl)cc4c3=O)C(=O)N2Cc2ccco2)cc(OC)c1OC (stereo not given)	none
C=CCn1cc(C(=O)NCCCOC)c(=O)c2cc(S(=O)(=O)N(CC)CC)ccc21	CYP2C9 inhib 59.4
O=C(CSc1nc2cc(Cl)ccc2o1)c1cccs1	CYP2C19 inh 58, CYP2C9 inhib 60
C=CCN(CCNP(=O)(OCC)OCC)CP(=O)(OCC)OCC	none
O=C1CCCc2ccccc2N1Cc1ccc(Cl)cc1Cl	CYP2C19 inh 94.3, CYP2C9 inhib 87.1
O=C(c1ccc2c(c1)OCO2)N(CC1CCCO1)C1(C(=O)NC2CCCC2)CCCCC1 (stereo not given)	CYP2C19 inh 50.6, CYP2C9 inhib 54.7
CCOc1nnnc2c1sc1nc(N3CCOCC3)c3c(c12)CCCC3	CYP2C19 inh 93.7, CYP2C9 inhib 97.5
